Where “and” joins values, the source holds several entries; their conditions need not be identical. Equal values may be shown once. Calls of active or inactive are those of the source. Rule for the calls: active = hit-call score of the fitted dose curve at least 0.9, where 1 is the maximum; inactive = score below 0.9.

A short description of this assay: CCTE_Shafer_MEA_acute_cross_correlation_HWHM: CCTE's Neural Acute Assay for Cross Correlation at Half Width at Half Maximum, Shafer Lab (AID 2284026). As to the method:
CCTE_Shafer_MEA_acute assay is conducted using Axion Biosystems 48 well microelectrode array (MEA) plates and Maestro recording system. Each well of the MEA plate contains a grid of 16 microelectrodes embedded in the culture surface. Electrically active cells, such as neurons, can be cultured over the electrodes, and electrical activity in these cells can be recorded extracellularly. The spontaneous firing of neurons is captured from each electrode on a microsecond timescale providing both temporally and spatially precise data. […] The CCTE_Shafer_MEA_acute assay uses primary cultures of rat cortical neurons. As these cultures mature over time, neural networks develop functional activity and form cohesive networks in which electrical activity can be highly coordinated. Baseline 40-minute recordings are made on days post-plating 13 or 15, followed by a secondary 40-minute recording after chemical exposure.CCTE_Shafer_MEA_acute_cross_correlation_HWHM is a component of the CCTE_Shafer_MEA_acute assay. It measures the distance along the x-axis (phase lag) from the left half maximum height to the center of the cross-correlogram of action potential firing during a recording in a microelectrode array (MEA) using Axion Biosystems Maestro 768 channel amplifier with the AxIS adaptive spike detector. Smaller values indicate a narrower correlogram (greater synchrony). The recordings before and after chemical treatment are used to calculate a percent change in the half width at half maximum of the cross-correlogram in each well.Data from the assay component CCTE_Shafer_MEA_acute_cross_correlation_HWHM was analyzed into 1 assay endpoint. This assay endpoint, CCTE_Shafer_MEA_acute_cross_correlation_HWHM, was analyzed in the negative analysis fitting direction relative to DMSO as the negative control and baseline of activity. Using a type of functional reporter, gain or loss-of-signal activity can be used to understand electrical activity.
Spontaneous activity in the cortical cultures was recorded using an Axion Biosystems Maestro 768 channel amplifier and Axion Integrated Studios (AxIS) v1.8 (or later) software. The amplifier recorded from all channels simultaneously (gain = 1200 x; sampling rate = 12.5 kHz/channel): raw signals were filtered with a Butterworth band-pass filter (300-5000 Hz), which filters out slower local field potentials leaving only fast potentials, i.e., "spikes", arising from extracellular currents associated with action potentials (Pine 2006; Wheeler and Nam 2011). On-line spike detection of filtered signals was conducted with the AxIS adaptive spike detector, using a threshold of 8x the root mean squared (rms) noise on each channel. Any electrodes with rms noise levels greater than 5 uV were grounded (e.g., no data were recorded). Once grounded, an electrode was grounded for the duration of the experiment. All recordings were conducted at 37 C. Wells were deemed usable if on the day of the exposure >/= 10 electrodes were active (defined as >/= 5 spikes/min). On DIV 13 or 15, a minimum of three wells from one cortical culture preparation were treated with each compound (0.03-40 uM). Prior to recording baseline activity, each mwMEA plate was placed in the Maestro at 37 C and allowed to sit for 20 min while firing rates stabilized. Baseline activity (40 min) was recorded before the addition of each compound. An additional 40 min of spontaneous activity was recorded in the presence of each compound. Changes in network parameters relative to baseline were assessed following compound treatment.
In the case of `CCc1ccc(CCOc2ccc(CC3SC(=O)NC3=O)cc2)nc1` (stereo unspecified), the compound was classed as inactive.

Turning to `CC#C[C@]1(O)CC[C@H]2[C@@H]3CCC4=CC(=O)CCC4=C3[C@@H](c3ccc(N(C)C)cc3)C[C@@]21C`, the AC50 is 20 µM (active) and 5.43 µM (active).

As for `O=c1c(-c2ccc(O)cc2)coc2cc(O)ccc12`, the half-maximal activity concentration (AC50) was 24.4 µM (active).

Regarding `CC[C@H](c1ccc(O)cc1)[C@@H](CC)c1ccc(O)cc1`, the compound was classed as inactive.

As for `CCCCCCCCCCCCc1ccccc1S(=O)(=O)O`, the outcome was inactive.

As for `CC(=O)NC1(c2cccc(F)c2)CCN(CC[C@@]2(c3ccc(Cl)c(Cl)c3)CN(c3ccccc3)C(=O)CO2)CC1`, the AC50 is 20 µM (active).

On to `CCCOc1sc(C(=O)N2CCC(c3cc(CN)ccc3F)CC2)c(C)c1Br`, for which the call was inactive.

Take `OCCC(F)(F)C(F)(F)C(F)(F)C(F)(F)C(F)(F)C(F)(F)C(F)(F)C(F)(F)F`: the call was inactive.

Regarding `CN(C)C=O`, the compound was called inactive.

As for `CCCCCCCCCCCCN1CCCC1=O`, the call was inactive.

As for `Cc1cc(CCN2CCN(c3nsc4ccccc34)CC2)cc2c1NC(=O)CC2(C)C`, the AC50 is 20 µM (active).

`CN1CCN(c2ccccc2/C=C2\SCCN(c3ccc(Cl)c(Cl)c3)C2=O)CC1`: the concentration at half-maximal activity (AC50) was 3.97 µM (active).

With `CC(C)(C)c1cc(C(C)(C)C)c(O)c(C(C)(C)C)c1`, the compound was classed as inactive.

`CN1CCC[C@H]1c1cccnc1`: the compound was called inactive.

Turning to `CCC(=C(c1ccc(O)cc1)c1ccc(OCCN(C)C)cc1)c1ccccc1`, the outcome was inactive.

`CCCCCCCCCCCCCCCS(=O)(=O)Oc1ccccc1`: the call was inactive.

For the compound `Oc1cc2ccccc2c2ccccc12`, the call was inactive.

For `NC(=O)N(O)[C@@H]1C=C[C@H](Oc2cccc(Oc3ccc(F)cc3)c2)C1`, the AC50 was 10 µM (active).

`O=C(O)c1ccccc1C(c1ccc(O)cc1)c1ccc(O)cc1`: the compound was called inactive.

On to `OC1CCC(C2CCCCC2)CC1` (stereo unspecified), for which the AC50 is 30 µM (active).

In the case of `CC(C)CCCCCCOC(=O)CCCCC(=O)OCCCCCCC(C)C`, the outcome was inactive.

Source of the values: PubChem BioAssay (EPA / NIEHS).
